Data from PubChem BioAssay (NCI).
Compounds without any hit were thinned out: in the full panel of roughly 83,000, 20% have a hit.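 Treatment: one concentration, 48 hours, 96-well format. Scoring: percent growth, with anything below 10 considered active.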 Unmarked numbers belong to inactive results. Activity calls are given as the source filed them.

How the values were obtained:
Assay in all cases: NCI-60 one-dose screen, 48 h (100 = growth as untreated, 0 = no growth, -100 = all killed)
Conditions in all cases: 10 µM unless noted
T-47D breast = test system: T-47D breast
BT-549 breast = test system: BT-549 breast
SW-620 colon = test system: SW-620 colon
MCF7 breast = test system: MCF7 breast
HCT-116 colon = test system: HCT-116 colon
HCC-2998 colon = test system: HCC-2998 colon
KM12 colon = test system: KM12 colon

Row | SMILES | growth (T-47D breast) | growth (BT-549 breast) | growth (SW-620 colon) | growth (MCF7 breast) | growth (HCT-116 colon) | growth (HCC-2998 colon) | growth (KM12 colon)
1 | CCCCCC(/C=N\NC(=S)N/N=C/C(=C/c1ccccc1)CCCCC)=C\c1ccccc1 | 83.9% | 83.4% | 81.2% | 75.9% | 53.3% | 64.6% | 66.7%
2 | C[C@@H](CO)[C@@H]1CCC=C2CC[C@]3(C)[C@H](CC[C@@H]4[C@@]5(C)CCCNC(C)(C)[C@@H]5CC[C@]43C)[C@H]21 | 58.9% | 81.5% | -72.1% (active) | 7.68% (active) | – | -61.5% (active) | 4.99% (active)
3 | COc1ccc(C(=O)c2cc3c(N)c(C(=O)Nc4ccc(C)cc4)sc3nc2C)cc1 | 46.6% | 46.5% | 28.3% | 18.8% | 16.2% | 13.9% | 15.5%
4 | O=C(CSC(=S)n1cnnc1)NC(=O)c1ccccc1 | 100% | 102% | 103% | 99.3% | 112% | 104% | 103%
5 | Nc1ncnc2c1c(-c1cccc(Cl)c1)nn2CC(=O)N1CCOCC1 | 105% | 97.2% | 106% | 94.9% | 101% | 110% | 102%
6 | Cc1ccc(-c2nc([P+](c3ccccc3)(c3ccccc3)c3ccccc3)c(S(=O)(=O)c3ccc(C)cc3)o2)cc1 | 18.6% | 8.67% (active) | -70.3% (active) | 13.5% | -68.6% (active) | 38.3% | 18.8%
7 | Cn1c(I)c(C#CCO[Si](C)(C)C(C)(C)C)c(=O)[nH]c1=O | 61.9% | 97.1% | 11.4% | 88% | 94.6% | 99.7% | 107%
8 | CCOC(=O)n1cc(-c2nonc2-c2cn(C(=O)OCC)c3ccc(Br)cc23)c2ccccc21 | 52.9% | 98.3% | 85.8% | 69.6% | 62.7% | 86.9% | 72.7%
9 | CC1=C2[C@@H](CC1)[C@]1(C)O[C@@](C(C)C)(C[C@H]1OC(=O)[C@H](C)O)[C@H]2OC(=O)/C=C/c1ccccc1 | 57.6% | 15.9% | 95.1% | 81.6% | 74.2% | 90.7% | –
10 | COc1cc2cc(NCc3cccc(Cl)c3)nc(C)c2cc1OC | 52.7% | 23.1% | 17% | 55.4% | 8.02% (active) | 38.9% | 38.8%
11 | O=C(Nc1cccc(-c2ccc(N3CCOCC3)nn2)c1)Nc1cccc(C(F)(F)F)c1 | 8.63% (active) | 40.9% | 110% | 55.3% | 68.2% | 109% | 55.5%
12 | O=C1c2ccc3c4c5ccc(c24)C(=O)N1CCCOCCCCOCCCNCc1ccc(cc1)CNCCCOCCCCOCCCN(C3=O)C5=O | -48.7% (active) | 68.7% | -37.8% (active) | -58.3% (active) | -62.9% (active) | -75% (active) | -30.4% (active)
13 | O=C1Nc2ccccc2/C1=C/c1cccn1CCCCn1c2ccccc2c(=O)c2ccccc21 | 5.03% (active) | 74.5% | 98.8% | 3.81% (active) | 74.2% | 40.5% | 13%
14 | COC(=O)[C@@H](CCCCNC(=O)[C@]12CCC(C)(C)C[C@@H]1C1=CC[C@@H]3[C@@]4(C)C/C(=C/c5ccco5)C(=O)C(C)(C)[C@@H]4CC[C@@]3(C)[C@]1(C)CC2)NC(=O)[C@]12CCC(C)(C)C[C@@H]1C1=CC[C@@H]3[C@@]4(C)C/C(=C/c5ccco5)C(=O)C(C)(C)[C@@H]4CC[C@@]3(C)[C@]1(C)CC2 | 94.7% | 106% | 112% | 104% | 100% | 103% | 103%
15 | Cc1ccc(C[P+](c2ccccc2)(c2ccccc2)c2ccccc2)cc1 | 1.57% (active) | 0.272% (active) | 10.9% | 10.9% | 2.21% (active) | -26.4% (active) | -12.9% (active)
16 | CC(=O)/C(=C\c1c(-c2ccccc2)[nH]c2ccccc12)S(C)(=O)=O | 1.27% (active) | 4.06% (active) | 13.7% | 6.97% (active) | 21.2% | 36.8% | 4.04% (active)

Row | SMILES | growth (T-47D breast) | growth (BT-549 breast) | growth (SW-620 colon) | growth (MCF7 breast) | growth (HCT-116 colon) | growth (HCC-2998 colon) | growth (KM12 colon)
17 | CCCCCCC12CCC(=O)N1CCc1cncn12 (configuration not stated) | 91.9% | 114% | 102% | 94.8% | 106% | 108% | 113%
18 | N#CSc1c[nH]c2cccc(/C=C/C(=O)/C=C(/C=C/c3cccc4[nH]cc(SC#N)c34)OB(F)F)c12 | 9.55% (active) | -25.3% (active) | -35% (active) | -22.6% (active) | -88.5% (active) | -32.7% (active) | –
19 | CCN(CC)Cc1cc(C=C2C(=O)NC(=S)NC2=O)cc(OC)c1O | 114% | 110% | 107% | 97.6% | 114% | 118% | 111%
20 | COc1ccc(-c2cc(-c3cc(OC)c(OC)c(OC)c3)c(C#N)c(=O)n2CCCCC(=O)NO)cc1 | 50.7% | 92.7% | 47.9% | 66.5% | 25.1% | 87.5% | 73.1%
21 | O=[N+]([O-])c1cccc(-c2nc3cc4nc5ccccc5[nH]c4cc3n2)c1 | 87.5% | 102% | 112% | 77.7% | 93.1% | 112% | 100%
22 | O=S(=O)(Nc1ccc(Cl)c(C(F)(F)F)c1)c1ccc(-c2cnc(C3CC3)o2)cc1 | 12.8% | 23.7% | 22.4% | 15.4% | 10.1% | 25.1% | 8.14% (active)
23 | N#Cc1ccc(O)c(C2=NCC(c3cccc(Oc4ccccc4)c3)O2)c1 (configuration not stated) | -12.5% (active) | 30.6% | 25.6% | 21.4% | 16.9% | 43.7% | 21%
24 | COc1ccc(/C=C(\C#N)n2nnc3cc(Cl)ccc32)cc1 | 17.2% | -1.84% (active) | 8.09% (active) | 1.74% (active) | -9.51% (active) | -30.2% (active) | –
25 | Cc1cc(S(=O)(=O)/N=C(\N)n2nc(C)c(C)c2C)c(SCc2ccccc2)cc1Cl | 53% | 112% | 75.4% | 70.8% | 62% | 56.9% | 81.7%
26 | O=C1Nc2ccc(C(=O)O)cc2/C1=N/c1nnc(Sc2ccccc2)s1 | 103% | 123% | 103% | 101% | 104% | 112% | 99.9%
27 | O=S(=O)(Nc1cc(F)cc(Cl)c1)c1ccc(-c2cnc(C3CC3)o2)cc1 | 31.7% | 40.6% | 12% | 13.7% | 28.1% | 54.9% | –
28 | O=c1c2cnn(-c3ccccc3)c2n2c(CN3CCOCC3)nnc2n1-c1ccccc1 | 81.9% | 75.2% | 110% | 99.3% | 78.8% | 104% | 101%
29 | CCSc1nc2scc(C)c2c(=O)[nH]1 | 101% | 96.8% | 104% | 96.3% | 101% | 106% | 103%
30 | S=c1sc2c(Cl)nc(-c3cccnc3)nc2n1-c1ccccc1 | -14.5% (active) | 27.9% | 0.199% (active) | 3.63% (active) | 1.57% (active) | 39.6% | 46.3%
31 | CSc1oc(C)nc1[P+](c1ccccc1)(c1ccccc1)c1ccccc1 | 8.57% (active) | 43.4% | 65.1% | 23.5% | 33.4% | 42.8% | 23%
